Laboratory results published in PubChem BioAssay (NCI).
This is part of a sample that, as a whole, favours compounds with a hit. Of some 79,000 tested, about 15% had one in any assay. Rule as the data show it: active = growth inhibition above about 70%; inactive = the rest.

Assays:
[1] = NCI Yeast Anticancer Drug Screen. Data for the rad50 strain (AID 155);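 also: 0% = growth of vehicle-only cultures of the same strain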; settings: S. cerevisiae rad50 strain growth inhibition; at 50.0 µM; stronger effect = higher value
Outline: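 Relative growth inhibition (compound vs vehicle) was measured in yeast with a defined repair-gene alteration.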

[2] = NCI Yeast Anticancer Drug Screen. Data for the mec2-1 strain (AID 157); settings: S. cerevisiae mec2-1 strain, at 50.0 µM, stronger effect = higher value
Outline: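 Vehicle-treated cultures served as reference for growth inhibition of compound-exposed mec2-1 yeast.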

[3] = NCI Yeast Anticancer Drug Screen. Data for the sgs1 mgt1 strain (AID 161);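 also: 0% = growth of cultures given vehicle only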; settings: S. cerevisiae sgs1 mgt1 strain, at 50.0 µM, stronger effect = higher value
Outline: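 Test agents were incubated with a DNA-repair-mutant yeast strain. Growth was then read and compared against vehicle-treated controls.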

[4] = NCI Yeast Anticancer Drug Screen. Data for the cln2 rad14 strain (AID 165);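 also: 0% = growth equal to vehicle treated cultures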; settings: S. cerevisiae cln2 rad14 strain, at 50.0 µM, stronger effect = higher value
Outline: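 Each compound was tested on cln2 rad14 yeast. Inhibition of growth was calculated against vehicle-exposed controls.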

[5] = NCI Yeast Anticancer Drug Screen. Data for the bub3 strain (AID 167); settings: S. cerevisiae bub3 mutant strain, at 50.0 µM, stronger effect = higher value
Outline: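 Screening used yeast with an engineered genetic alteration affecting cell cycle control. Compound-exposed cultures were compared with vehicle cultures, and reduced growth was taken as inhibition.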

[6] = NCI Yeast Anticancer Drug Screen. Data for the mlh1 rad18 strain (AID 175); settings: S. cerevisiae mlh1 rad18 strain growth inhibition; at 50.0 µM; stronger effect = higher value
Outline: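 Vehicle-treated cultures served as the reference for growth inhibition in a yeast strain carrying DNA damage repair alterations exposed to each compound.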

Measured: growth inhibition

COc1ccccc1C(O)c1ccccc1 (stereo not given)
inactive: [1] 9.6% | [2] -30.4% | [3] 15.3% | [4] 11.4% | [5] 9.3% | [6] 3.75%

COc1ccc2cc1Oc1ccc(cc1)CC1c3c(cc(OC)c4c3Oc3cc5c(cc3O4)CCNC5C2)CCN1C (stereo not given)
inactive: [1] -15.9% | [2] -31.6% | [3] -12.2% | [4] -1.1% | [5] -38.8% | [6] -25.1%

C#CCNCCCn1c(=O)nc2n(-c3ccccc3)c3ccccc3nc-2c1=O
inactive: [1] 56% | [2] 19.2% | [3] 27.1% | [4] 29.4% | [5] 0.55% | [6] 43%

O=C(Nc1ccccc1)OCC#CCOC(=O)Nc1ccccc1
inactive: [1] 27.4% | [2] 11.7% | [3] 17.6% | [4] -60.5% | [5] 2.45% | [6] 11%

O=C1C[C@@H]2CCCC[C@@H]2C12SCCS2
inactive: [1] -10.9% | [2] -18.6% | [3] -6.95% | [4] 13.8% | [5] -9.45% | [6] -5.25%

CC[N+](CC)(CC)CCO
inactive: [1] -11.6% | [2] -23.6% | [3] -10.9% | [4] 20.7% | [5] -11.5% | [6] -18.5%

COc1cc([N+](=O)[O-])c(OC)cc1N
inactive: [1] 2.45% | [2] -8.3% | [3] -13.1% | [4] -27.4% | [5] -27.4% | [6] 27.6%

N#Cc1c(-c2ccccc2)c(C#N)c(=O)n(N)c1N
inactive: [1] -6.7% | [2] -0.8% | [3] 7.35% | [4] 2.5% | [5] 23.1% | [6] 16.9%

Cc1cc(C)n(/N=C/c2ccccc2[N+](=O)[O-])c(=O)c1C#N
inactive: [1] 4.65% | [2] 9.4% | [3] -2.75% | [4] -0.25% | [5] -2.35% | [6] -6.85%

CCOC(=O)C1(C(=O)OCC)CCCN1C(=O)[C@H](CNC(=O)OC(C)(C)C)NC(=O)OCc1ccccc1
inactive: [1] 32.1% | [2] 12.8% | [3] -10.9% | [4] -0.45% | [5] -30.1% | [6] -79.8%

CCC(/C=C\C(C)C1CCC2C3CC=C4CC(OC)CCC4(C)C3CCC12C)C(C)C (stereo not given)
inactive: [1] 25.2% | [2] 5.1% | [3] -3.4% | [4] 20.6% | [5] -3.5% | [6] 9.05%

Nc1ccccc1Br
inactive: [1] 29.6% | [2] 34.5% | [3] 21.4% | [4] -31% | [5] 12.2% | [6] 20.6%

Cc1ccc[nH]c1=O
inactive: [1] -9.9% | [2] -15.1% | [3] -0.6% | [4] -8.05% | [5] -8.45% | [6] 2.4%

CN(C)C(=O)C1C2CC3OC(=O)C1C3C2 (stereo not given)
inactive: [1] 15.8% | [2] -5.4% | [3] 6.2% | [4] -41.3% | [5] -1.65% | [6] -0.6%

Brc1ccc(-c2nnc(-c3ccc(Br)cc3)o2)cc1
inactive: [1] 14.8% | [2] -4.6% | [3] -0.8% | [4] -4.7% | [5] 0.25% | [6] 1.4%

Cc1n[nH]c(=O)n1Nc1ccccc1
inactive: [1] 13.2% | [2] -7.7% | [3] 9.1% | [4] 13.3% | [5] 1.5% | [6] 6.6%

CC(=O)NC1=CC(=O)c2cc(C)cc(O)c2C1=O
inactive: [1] 23.3% | [2] 21.9% | [3] 20.1% | [4] 16.2% | [5] 28.1% | [6] -14.6%

N#Cc1cccc(Nc2ccccc2SSc2ccccc2Nc2cccc(C#N)c2)c1
inactive: [1] 13.1% | [2] 7.6% | [3] 17.5% | [4] -7.4% | [5] 3.95% | [6] 12.8%

Nc1cccc(CC(NC(=O)c2ccccc2)C(=O)O)c1 (stereo not given)
inactive: [1] -16.4% | [2] 2.1% | [3] 12.1% | [4] -4.3% | [5] 28.6% | [6] -22.7%

CCc1cccc(CC)c1Nc1nc(-c2ccccc2-c2ccccc2)cs1
inactive: [1] -29.1% | [2] -4.4% | [3] -7.05% | [4] -99.2% | [5] -20.9% | [6] -39.9%
